# Test results from PubChem BioAssay.
# Where “and” joins values, the source holds several entries; their conditions need not be identical. Equal values may be shown once. Calls of active or inactive are those of the source. Rule as the data show it, unless noted: active = inhibition above about 80%; inactive = the rest.
# How the values were obtained:
# [1] = target: 6-phosphogluconate dehydrogenase, decarboxylating (Homo sapiens) (UniProt P52209); assay: inhibition of human phosphogluconate dehydrogenase – biochemical, recombinant enzyme, NADPH absorbance, primary screen (AID 1159550;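 active = at least 20% inhibition of 6-phosphogluconate dehydrogenase activity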); details: recombinant 6PGD, NADPH absorbance 341 nm; at 10 µM; stronger effect = higher value
# [2] = viability loss with induced miR-34 in A549 – imaging, A549 dox-inducible miR-34, nuclei and caspase counts, primary screen (AID 1347080;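 active = compounds whose cell count with miR-34 switched on is under 0.7 times the count with it off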); details: A549 miR-34 inducible, Hoechst nuclei count, 48 h
# [3] = MELAS cybrid and Rieske KO viability enhancers – cell-based, MELAS cybrids, Rieske KO mouse fibroblasts, CellTiter-Glo, primary screen (AID 1508586;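 active = mean z-score across replicates of 1.96 or higher in either the MELAS or the Rieske mutant cell line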;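 also: z relative to plate mean and SD of compound and empty wells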); details: low glucose
# [4] = galactose survival enhancers in mitochondrial complex I cybrids – cell-based, galactose medium, ATP luminescence, primary screen (AID 1645843;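 active = z-score of at least 1.8 in each of two replicates, scored against plate mean and spread of sample wells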;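 also: positive z means more ATP and so rescue of galactose-driven cybrid death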); details: complex I mutant cybrid cells, 72 h, stronger effect = higher value
# [5] = growth inhibition, single agent or in combination, cell-based, chromothripsis tumors, cisplatin or BGB combos (AID 1671449); details: LFS_MB_P medulloblastoma cells;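 also: cells exposed for 96 hours; 0% = vehicle DMSO and 100% = killing by high DMSO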
# [6] = growth inhibition, single agent and combos, cell-based, chromothripsis tumors, cisplatin or BGB combos (AID 1671450); details: HDN33 neuroblastoma cells, stronger effect = higher value;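 also: cells exposed to compound for four days; 0% = vehicle DMSO and 100% = cell killing by high DMSO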
# [7] = growth inhibition, single agents and combos, ICB984, cell-based, cisplatin or BGB combos, synergistic combos for chromothripsis tumors (AID 1671451; call rule not given here;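 also: cells exposed for 96 hours before readout; 0% = vehicle DMSO and 100% = killing by high DMSO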); details: ICB984 medulloblastoma cells, drug combinations, stronger effect = higher value
# [8] = growth inhibition, single agents and combos, LFS_MB_1R, cell-based, cisplatin or BGB combos, synergistic combos for chromothripsis tumors (AID 1671452); details: LFS_MB_1R medulloblastoma cells, stronger effect = higher value;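 also: cells exposed for 96 hours before readout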
# [9] = growth inhibition, single agents and combos, HTB85, cell-based, BGB or cisplatin IC20 combos, synergistic combos for chromothripsis tumors (AID 1671453); details: HTB85 osteosarcoma cells, drug combinations, stronger effect = higher value;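 also: cells exposed for 96 hours before readout; 0% = vehicle DMSO and 100% = high DMSO killing control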
# [10] = growth inhibition, single agents and combos, CRL2098, cell-based, BGB or cisplatin IC20 combos, synergistic combos for chromothripsis tumors (AID 1671454); details: CRL2098 osteosarcoma cells, drug combinations, stronger effect = higher value;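 also: cells exposed for 96 h before readout; 0% = vehicle DMSO and 100% = killing by high DMSO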
# [11] = growth inhibition, single agents and combos, HD-MB03, cell-based, BGB or cisplatin IC20 combos, synergistic combos for chromothripsis tumors (AID 1671455; in the data active = inhibition above about 83%;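 also: 0% = vehicle DMSO and 100% = high DMSO as cytotoxic control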); details: HD-MB03 medulloblastoma cells, stronger effect = higher value
# [12] = growth inhibition, single agents and combos, UWB1.289, cell-based, BGB or cisplatin combos, synergistic combos for chromothripsis tumors (AID 1671456); details: UWB1.289 ovarian carcinoma cells, stronger effect = higher value;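 also: cells exposed to compound for four days; 0% = vehicle DMSO and 100% = killing by high DMSO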
# [13] = growth inhibition, single agents and combos, LFS_MB_2R, cell-based, cisplatin combos, synergistic combos for chromothripsis tumors (AID 1671457); details: LFS_MB_2R medulloblastoma cells, stronger effect = higher value;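 also: cells exposed to compound for four days before readout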
# [14] = growth inhibition, MDA-MB-436, cell-based, BGB or cisplatin combos, synergistic combos for chromothripsis tumors (AID 1671458; call rule not given here;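 also: cells exposed for 96 hours; 0% = vehicle DMSO and 100% = killing by high DMSO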); details: MDA-MB-436 breast carcinoma growth inhibition, drug combinations, stronger effect = higher value
# [15] = UWB1.289_BRCA1 ovarian cancer growth, cell-based, BGB or cisplatin combinations (AID 1671459); details: UWB1.289 BRCA1 ovarian carcinoma, drug combinations, stronger effect = higher value
# [16] = drug combination toxicity in non-malignant astrocytes – cell-based, BGB or cisplatin IC20 combos, cytotoxicity control for chromothriptic childhood tumor combination screen (AID 1671460); details: Human astrocytes, viability inhibition, drug combinations, at 0.5 µM, stronger effect = higher value;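 also: cells exposed to compounds for 96 hours before viability readout; 0% = vehicle and 100% = killing control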
# [17] = BT084 cell growth, single and combined drugs, ICGC_MB145, cisplatin and BGB IC40 combos (AID 1671461); details: BT084 medulloblastoma cells, drug combinations, stronger effect = higher value;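 also: cells exposed to drugs for 96 hours; 0% = vehicle DMSO and 100% = high DMSO full killing control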
# [18] = RCMB18 cell growth, single agent and combined, cisplatin and BGB IC40 combos (AID 1671462); details: RCMB18 medulloblastoma cells, stronger effect = higher value;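 also: cells exposed to compound for four days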
# [19] = CRL1545 cell growth, single agent and combined, cisplatin and BGB IC20 combos (AID 1671464); details: CRL1545 osteosarcoma cells, stronger effect = higher value;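 also: cells exposed to compound for 96 hours before readout; 0% = vehicle DMSO and 100% = high DMSO killing control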
# [20] = measured here: combination with BGB IC40, at 0.05 µM
# [21] = measured here: with BGB IC20 combination, at 0.5 µM
# [22] = measured here: with cisplatin IC20 combination, at 0.5 µM
# [23] = measured here: combination with cisplatin, at 0.5 µM
# [24] = measured here: combination with cisplatin, at 5 µM
# 6-phosphogluconate dehydrogenase, decarboxylating (Homo sapiens), sequence (P52209 whole entry, looked up): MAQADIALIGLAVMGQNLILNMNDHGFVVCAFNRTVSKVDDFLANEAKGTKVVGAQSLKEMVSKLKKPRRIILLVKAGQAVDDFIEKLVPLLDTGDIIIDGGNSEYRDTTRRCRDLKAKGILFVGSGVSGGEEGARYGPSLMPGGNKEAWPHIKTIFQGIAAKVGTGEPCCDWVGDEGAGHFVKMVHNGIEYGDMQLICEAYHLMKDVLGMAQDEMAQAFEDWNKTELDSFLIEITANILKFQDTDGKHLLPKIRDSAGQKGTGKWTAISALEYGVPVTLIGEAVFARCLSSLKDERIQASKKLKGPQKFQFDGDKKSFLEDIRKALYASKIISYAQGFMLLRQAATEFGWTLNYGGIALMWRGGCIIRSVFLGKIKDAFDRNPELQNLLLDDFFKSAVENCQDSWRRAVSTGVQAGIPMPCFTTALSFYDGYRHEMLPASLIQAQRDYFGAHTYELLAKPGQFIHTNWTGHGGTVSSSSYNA
smiles,measurement,setting,value
COC1C(OC(N)=O)C(O)C(Oc2ccc3c(O)c(NC(=O)c4ccc(O)c(CC=C(C)C)c4)c(=O)oc3c2C)OC1(C)C (stereo unspecified),inhibition,[1],-15.7% (inactive)
same,fold change,"[2]; stronger effect = lower value, cell number ratio, induced over uninduced",0.913 (inactive) and 0.926 (inactive)
same,fold change,[2]; measured here: relative caspase fold change +Dox/-Dox,2.12 and 1.18
same,cell count,"[2]; measured here: total cells with miR-34 induction, stronger effect = lower value",9290 and 8980
same,cell count,[2]; measured here: total cells without miR-34 induction,10200 and 9700
same,z-score,"[3]; MELAS cybrid survival, CellTiter-Glo 48 h, stronger effect = higher value",-0.751 (inactive) and -0.28 (inactive)
same,z-score,"[3]; Rieske KO mouse fibroblast survival, CellTiter-Glo 72 h",-1.31 and -0.896
same,z-score,[4],0.215 (inactive)
same,inhibition,"[5]; at 0.5 µM, stronger effect = higher value",-3.51% (inactive)
same,inhibition,"[5]; measured here: combination with BGB IC20, at 0.005 µM",-14%
same,inhibition,"[5]; measured here: combination with BGB IC40, at 0.005 µM",-18.4%
same,inhibition,[5]; [20],-8.09%
same,inhibition,"[5]; measured here: combination with cisplatin, at 0.5 µM, stronger effect = higher value",-1.03%
same,inhibition,"[5]; measured here: combination with cisplatin, at 5 µM, stronger effect = higher value",-41%
same,inhibition,"[6]; BGB combo, at 5 µM",-12%
same,inhibition,[6]; at 0.5 µM,-8.11% (inactive)
same,inhibition,"[6]; cisplatin combo, at 5 µM",0.721%
same,inhibition,[6]; [21],3.35%
same,inhibition,[6]; [22],2.19%
same,inhibition,"[6]; single agent, at 5 µM",-35.9%
same,inhibition,"[7]; BGB IC20 combo, at 0.005 µM",-23.7%
same,inhibition,"[7]; BGB IC40 combo, at 0.005 µM",-54.1%
same,inhibition,"[7]; BGB IC40 combo, at 0.05 µM",-30.8%
same,inhibition,[7]; at 0.5 µM,-1.24% (inactive)
same,inhibition,"[7]; cisplatin combo, at 0.05 µM",-30.8%
same,inhibition,"[7]; cisplatin combo, at 0.5 µM",-1.05%
same,inhibition,"[7]; cisplatin combo, at 5 µM",-22.8%
same,inhibition,"[7]; measured here: 5 uM single agent, at 5 µM",-16.3%
same,inhibition,[8]; at 0.5 µM,-15% (inactive)
same,inhibition,[8]; [20],-15.8%
same,inhibition,[8]; [23],17.7%
same,inhibition,[8]; [24],-65.5%
same,inhibition,[9]; at 0.5 µM,-17.6% (inactive)
same,inhibition,"[9]; measured here: with BGB IC20, at 0.5 µM",-24%
same,inhibition,"[9]; measured here: with BGB IC20, at 5 µM",20.3%
same,inhibition,"[9]; measured here: with cisplatin IC20, at 0.5 µM",-30.3%
same,inhibition,"[9]; measured here: with cisplatin IC20, at 5 µM",-20.2%
same,inhibition,"[9]; single agent, at 5 µM",-19%
same,inhibition,[10]; at 0.5 µM,-21.7% (inactive)
same,inhibition,"[10]; measured here: combination with BGB at IC20, at 0.5 µM",-45.3%
same,inhibition,"[10]; measured here: combination with cisplatin at IC20, at 0.5 µM",-25.6%
same,inhibition,[11]; at 0.5 µM,-9.35% (inactive)
same,inhibition,"[11]; measured here: combo with BGB at IC20, at 0.5 µM",-5.37%
same,inhibition,"[11]; measured here: combo with cisplatin at IC20, at 0.5 µM",-13.3%
same,inhibition,[12]; at 0.5 µM,-6.21% (inactive)
same,inhibition,"[12]; measured here: inhibition with BGB combination, at 0.05 µM",-33.1%
same,inhibition,"[12]; measured here: inhibition with cisplatin combination, at 0.05 µM",-19.6%
same,inhibition,[13]; at 0.5 µM,-20.5% (inactive)
same,inhibition,[13]; [23],-9.82%
same,inhibition,[13]; [24],-11.7%
same,inhibition,[14]; at 0.5 µM,-31.4% (inactive)
same,inhibition,"[14]; measured here: BGB combination, at 0.5 µM",-38.4%
same,inhibition,"[14]; measured here: BGB combination, at 5 µM",-32.4%
same,inhibition,"[14]; measured here: cisplatin combination, at 0.5 µM",-35.8%
same,inhibition,"[14]; measured here: cisplatin combination, at 5 µM",-21%
same,inhibition,"[15]; BGB combination, concentration series, at 5 µM",-28.9%
same,inhibition,[15]; at 0.5 µM,-15.6% (inactive)
same,inhibition,"[15]; cisplatin combination, concentration series, at 5 µM",-9.79%
same,inhibition,[16],-3.92% (inactive)
same,inhibition,[16]; measured here: combo with BGB IC20,3.16%
same,inhibition,[16]; measured here: combo with cisplatin IC20,-8.92%
same,inhibition,[17]; at 0.5 µM,-4.18% (inactive)
same,inhibition,"[17]; cisplatin combination, at 0.5 µM",1.57%
same,inhibition,"[17]; cisplatin combination, at 5 µM",-32.1%
same,inhibition,"[17]; measured here: BGB IC40 combination 0.05 uM, at 0.05 µM",37.7%
same,inhibition,"[17]; single agent, at 5 µM",-18.6%
same,inhibition,[18]; at 0.5 µM,-22.3% (inactive)
same,inhibition,"[18]; cisplatin combo, at 5 µM",18.1%
same,inhibition,"[18]; measured here: BGB IC40 combination, at 0.05 µM",-10.1%
same,inhibition,[18]; [23],-16.8%
same,inhibition,"[18]; single agent, at 5 µM",-14.1%
same,inhibition,[19]; at 0.5 µM,-43.4% (inactive)
same,inhibition,[19]; [21],-36.9%
same,inhibition,[19]; [22],-46.6%
same,inhibition,"[19]; single agent, at 0.05 µM",-14.9%
same,inhibition,"[19]; single agent, at 5 µM",4.54%
